Sampled rows, rich in hits. Any-hit rate of the full collection: about 4.8%.
DAX1 inh-1: DAX1 (NR0B1) inhibitors, primary screen, cell-based, HEK293, Gal4-DAX1, luciferase luminescence; inhibition, % at 6.75 µM; 340,000 tested, 0.99% active; Nuclear receptor subfamily 0 group B member 1 (Homo sapiens), P51843; HEK293 Gal4-DAX1 luciferase reporter; AID 504766, 2011;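 active means inhibition above the mean over all tested compounds plus 3 SD, cut at about 4.2% in these data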;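 further: inhibition shows as a rise in luminescence from relieved DAX1 repression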
hcDAF-12 act: H. contortus DAF-12 nuclear receptor activators, primary screen, cell-based, luminescence, HEK293, lit1-tk-luc reporter | HEK293 hcDAF-12 lit1-tk-luc reporter; 0% DMSO, 100% Δ7-dafachronic acid | activation, % at 6.8 µM | 370,000 tested, 1.4% active | AID 652067, 2013;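 active means activation above the mean of all tested compounds plus 3 SD, cut at about 5.5% in these data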
hgDAF-12 ag: H. glycines DAF-12 receptor agonists, primary screen, cell-based, luminescence, HEK293, GAL4 fusion, UAS-luciferase; Nuclear hormone receptor DAF-12 (Heterodera glycines), GAL4 fusion; HEK293 GAL4-hgDAF12 UAS-luciferase reporter, agonist luminescence; normalized to butyrate control; activation, % at 6.8 µM; 370,000 tested, 1.8% active;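 active means activation above a cutoff set at the mean of all screened compounds plus 3 SD, cut at about 10% in these data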
DAX1 inh-2: DAX1 (NR0B1) inhibitors on StAR promoter, primary screen, cell-based, luminescence, SF-1 (NR5A1), full-length DAX-1; HEK293T StAR-luciferase reporter, SF-1/DAX-1 repression relief; inhibition, % at 6.8 µM; 370,000 tested, 1.1% active; AID 652010, 2013;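 active means inhibition above the mean over all tested compounds plus 3 SD, cut at about 3.6% in these data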;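 further: higher inhibition means more luminescence from relief of DAX-1 repression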
SMARCA2 activ: SMARCA2 (BRM) function activators, primary screen, cell-based, luminescence, high throughput; AID 652017, 2013; MG213 cells, MMTV-luciferase reporter, dexamethasone, overnight; activation, % at 9.1 µM; 370,000 tested, 1% active; in the data active means activation above about 7.8%
ssDAF12 agonist: S. stercoralis DAF-12 nuclear receptor activators, primary screen, cell-based, luminescence, HEK293, GRIP1 co-expression, lit1-tk-luc. HEK293 ssDAF-12/GRIP1 lit1-tk-luc reporter; % of 3 µM dafachronic acid response. activation, % at 6.8 µM. 370,000 tested, 1% active;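 active means activation above the mean over all tested compounds plus 3 SD, cut at about 0.9% in these data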
LXR ag: LXR agonists, Gal4 luciferase reporter, confirmation, counter-screen for hcDAF-12 agonist project, cell-based, luminescence, HEK293, H. contortus campaign | HEK293 Gal4-LXR tk-luc reporter, 24 h; normalized: DMSO 0%, positive control 100% | 3,400 tested, under 10 active | activation, % at 6.8 µM | shares compounds with hcDAF-12 act;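 active means mean percent activation of the reporter above a cutoff set as the average over tested compounds plus their standard deviation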
Target sequence (P55055 whole entry, looked up, the tested form may be a part): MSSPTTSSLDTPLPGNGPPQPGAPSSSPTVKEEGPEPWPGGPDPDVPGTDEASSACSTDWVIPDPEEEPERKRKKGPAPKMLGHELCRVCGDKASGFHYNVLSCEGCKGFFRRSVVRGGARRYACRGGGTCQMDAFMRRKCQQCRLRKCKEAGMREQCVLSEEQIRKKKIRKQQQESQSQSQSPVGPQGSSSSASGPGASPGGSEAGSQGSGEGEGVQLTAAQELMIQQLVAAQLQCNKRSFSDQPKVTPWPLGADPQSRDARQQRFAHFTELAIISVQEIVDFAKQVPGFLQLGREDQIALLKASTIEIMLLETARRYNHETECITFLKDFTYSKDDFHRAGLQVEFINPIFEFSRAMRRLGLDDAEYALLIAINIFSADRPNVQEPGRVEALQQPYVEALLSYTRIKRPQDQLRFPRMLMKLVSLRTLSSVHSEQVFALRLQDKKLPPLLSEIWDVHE
hcDAF12 ag: H. contortus DAF-12 receptor agonists, confirmation, cell-based, luminescence, HEK293, lit1-tk-luc, triplicate; shares compounds with hcDAF-12 act; HEK293 hcDAF-12 lit1-tk-luc reporter; % of Δ7-dafachronic acid response; activation, % at 6.8 µM; 3,400 tested, 61% active;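 active means mean activation across triplicate tests above the threshold derived from the earlier primary screen, cut at about 5.5% in these data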
Large screens that a line does not name were inactive (follow-up assays come after a bar, where shown).

CC(C)Cc1ccc(C(=O)NCCOc2ccccc2)o1	hcDAF-12 act 9.9 | LXR ag inactive | hcDAF12 ag 7.4
CS(=O)(=O)c1ccc2nc(NC(=O)c3cc4ccccc4o3)sc2c1	none
O=C(NCCc1ccccc1)C1CCN(C(=O)c2ccc(F)cc2)CC1	none
COC(=O)c1sc(-c2ccc(C(C)(C)C)cc2)cc1NC(=O)c1ccccc1C(=O)O	hcDAF-12 act 6.8, hgDAF-12 ag 12, ssDAF12 agonist 1.5 | LXR ag inactive | hcDAF12 ag inactive
O=C(Nc1ccccc1C(=O)Nc1ccc(Br)cn1)c1ccccc1Cl	none
CCOC(=O)c1ccc(S(=O)(=O)Nc2cc(C(=O)O)ccc2Cl)cc1	hcDAF-12 act 7.2 | LXR ag inactive | hcDAF12 ag inactive
N#Cc1ccc2c(=O)n(-c3ccccc3)sc2c1	none
C[N+](C)(C)CC=O	none
Cc1[nH]n(-c2ccccc2)c(=O)c1C(C[N+](=O)[O-])c1ccc(Cl)cc1 (stereo not given)	hcDAF-12 act 6.9 | LXR ag inactive | hcDAF12 ag inactive
Cc1ccc(C)c(OCC(=O)Nc2cccc(C(=O)O)c2)c1C	none
O=C(NC1CCCCC1)c1ccc2c(c1)OCO2	hcDAF-12 act 8.3 | LXR ag inactive | hcDAF12 ag inactive
CCN(CC)S(=O)(=O)c1ccc(/C=C/C(=O)NC2CCCCC2)cc1	none
COCCCNc1nc2c(-c3ccc(C)cc3)nnn2c2ccccc12	hcDAF-12 act 8.0, hgDAF-12 ag 12, ssDAF12 agonist 3.6 | LXR ag inactive | hcDAF12 ag 8.0
Cc1cccnc1NC(=O)c1cccc(S(=O)(=O)N2CCCC2)c1	hcDAF-12 act 7.0 | LXR ag inactive | hcDAF12 ag inactive
Cc1ccc(/C=C2\OC(=O)c3ccccc32)cc1	hcDAF-12 act 8.4 | LXR ag inactive | hcDAF12 ag 8.5
NC(=O)N1c2ccccc2CC(=O)c2ccccc21	none
COc1n[nH]c(C(=O)Nc2nc3ccccc3s2)c1[N+](=O)[O-]	hcDAF-12 act 8.0 | LXR ag inactive | hcDAF12 ag 6.1
COc1ccc(CNCc2cc3c(cc2[N+](=O)[O-])OCO3)cc1	hcDAF-12 act 9.4 | LXR ag inactive | hcDAF12 ag inactive
Cc1[nH]n(-c2ccccc2)c(=O)c1/C=N/O	none
O=C(NC(=S)Nc1ccc(Br)cn1)c1cccs1	DAX1 inh-1 6.1, hcDAF-12 act 13, hgDAF-12 ag 14, ssDAF12 agonist 2.0 | LXR ag inactive | hcDAF12 ag 12
CC(=O)OC[C@H]1O[C@@H](Oc2cc3ccc(=O)oc3cc2OC(C)=O)[C@H](OC(C)=O)[C@@H](OC(C)=O)[C@@H]1OC(C)=O	none
COCCNc1nc(=S)[nH]c2cc(OC)c(OC)cc12	none
O=C(Nc1nc2ccccc2s1)C1=NN(c2ccccc2)C(=O)CC1	hcDAF-12 act 6.8 | LXR ag inactive | hcDAF12 ag inactive
O=C(CSc1nc2c(cnn2-c2ccc(F)cc2)c(=O)[nH]1)N1CCCc2ccccc21	none
CS(=O)(=O)c1ccccc1C(=O)Nc1ccc(-c2nc3ccccc3[nH]2)cc1	none
O=C(NC(=S)Nc1cc([N+](=O)[O-])ccc1Cl)c1ccccc1	hcDAF-12 act 6.6 | LXR ag inactive | hcDAF12 ag 6.0
CC(C)CN1CCN(C(=O)CCc2nnc(Cc3c[nH]c4ccccc34)o2)[C@@H](C)C1=O	hcDAF-12 act 7.0 | LXR ag inactive | hcDAF12 ag inactive
COc1ccc(NC(=O)/C=C/c2ccco2)cn1	none
Cc1ccc(N2C(=O)CC(Sc3cccs3)C2=O)cc1 (stereo not given)	none
Cc1ccc(NC(=O)Nc2ccc(F)c(Cl)c2)cc1	none
CCn1cc(CNc2nc3nonc3nc2N2CCCCC2)cn1	none
O=C(/C=C/Nc1ccccc1C(=O)O)c1cccs1	hcDAF-12 act 8.4 | LXR ag inactive | hcDAF12 ag inactive
COc1ccc(C2CC(c3cccs3)=Nc3ccccc3S2)cc1 (stereo not given)	hcDAF-12 act 8.6 | LXR ag inactive | hcDAF12 ag inactive
O=C(CCc1ccc(S(=O)(=O)NC2CCCCC2)cc1)NCc1cccnc1	none
CSCCC(NS(=O)(=O)c1ccc(Cl)cc1)C(=O)N1CCN(c2ccccc2)CC1 (stereo not given)	none
Cc1ccc(/C=N/Nc2cccc3cccnc23)c(O)c1	hcDAF-12 act 7.5 | LXR ag inactive | hcDAF12 ag 17
O=C(CCCN=C1NS(=O)(=O)c2ccccc21)OCc1ccccc1	none
O=CN1Cc2[nH]c3ccccc3c2N(c2ccc(Cl)cc2)C1=O	hcDAF-12 act 7.0, ssDAF12 agonist 1.1 | LXR ag inactive | hcDAF12 ag inactive
COc1ccc(C(=O)CC(=O)c2ccccc2O)cc1OC	none
Cc1cc(C)n(/N=C/c2c[nH]c3ccccc23)c(=O)c1C#N	none
Cc1nn(CC(=O)NCc2cc3ccccc3[nH]2)c(C)c1[N+](=O)[O-]	hcDAF-12 act 9.4 | LXR ag inactive | hcDAF12 ag inactive
Cc1cccc(-c2ccc3[nH]c4c(c3c2)CCN2C[C@@H]([C@H](C)O)[C@@H](N(C)C(=O)Nc3ccc(F)cc3)C[C@@H]42)c1	none
O=C(N/N=C/c1cn(-c2ccccc2)nc1-c1cc2ccccc2o1)c1cccnc1	hcDAF-12 act 8.6, ssDAF12 agonist 1.2 | LXR ag inactive | hcDAF12 ag 11
CN(C)S(=O)(=O)N1CCC(Oc2cccc(C(=O)NCCC3=CCCCC3)c2)CC1	none
CCc1noc(C)c1C(=O)Nc1nc2c(F)cc(F)cc2s1	hcDAF-12 act 11 | LXR ag inactive | hcDAF12 ag inactive
